DRD3 agonist: D3 dopamine receptor (human) agonism; P35462; D3R DiscoveRx beta-arrestin cells, luminescence, 90 min; max activation, %; hit rate 0.58% among 410,000; in the data active means max activation above about 30%; further: 0% is about no effect
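Cells at 1500/well, incubated overnight, then treated with pinned compounds (dopamine as control) for 90 min at 37 degrees C. DiscoveRx reagent added for 30 - 60 minutes at room temperature; luminescence read.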
D1 agonist: activates the human D1 dopamine receptor. P21728. HEK293 T-REx D1 cells, calcium flux, agonist mode. hit rate 1% among 360,000. activation, % at 2 µM. AID 504660; in the data active means activation above about 30%; further: 0% is about no effect
Target sequence (P21728 whole entry, looked up): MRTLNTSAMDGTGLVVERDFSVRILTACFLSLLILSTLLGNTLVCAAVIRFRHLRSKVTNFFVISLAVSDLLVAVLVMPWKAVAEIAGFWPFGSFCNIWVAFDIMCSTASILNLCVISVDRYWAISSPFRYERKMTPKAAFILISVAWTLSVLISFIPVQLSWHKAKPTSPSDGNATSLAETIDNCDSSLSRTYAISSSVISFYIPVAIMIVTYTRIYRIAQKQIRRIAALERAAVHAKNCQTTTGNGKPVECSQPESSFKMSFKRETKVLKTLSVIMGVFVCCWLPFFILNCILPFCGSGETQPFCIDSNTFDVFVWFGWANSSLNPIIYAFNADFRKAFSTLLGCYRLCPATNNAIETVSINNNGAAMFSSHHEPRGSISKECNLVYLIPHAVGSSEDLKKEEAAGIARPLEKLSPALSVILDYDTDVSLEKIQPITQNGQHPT
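Tetracycline-induced HEK293 TREx D1 cells, force-coupled to calcium signalling, were dye-loaded with a no-wash calcium kit. Compound was pin-added after a 10 s baseline. Fluorescence was read kinetically at 1 cycle/s for 180 s, with calcium rises flagged as agonism.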
D1 antag: blocks dopamine activation of the human D1 receptor | hit rate 3.2% among 360,000 | activity change, negative = inhibition, % at 10 µM | HEK293 TREx D1 cells, calcium flux, dopamine EC80; stronger effect = lower value | AID 504652; in the data active means activity change below about -30%; further: on the % scale 0 is the no-effect control and ±100 the full control effect
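Calcium flux readout: force-coupled, inducible Hek293 Trex D1 line, cells induced overnight at 30 C with tetracycline, dye-loaded 30–90 min at RT. Antagonism scored against EC80 dopamine challenge given 180 s after compound.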
D1 potentiator: enhances dopamine response at the human D1 receptor | P21728 | HEK293 TREx D1 cells, calcium flux, dopamine EC20 potentiation | potentiation, % at 10 µM | hit rate 0.036% among 360,000 | AID 504651; in the data active means potentiation above about 30%; further: 0% is about no effect
D3 antag: D3 dopamine receptor (human) antagonism; D3R cells, DiscoveRx beta-arrestin luminescence, antagonist mode; stronger effect = lower value; hit rate 2.5% among 360,000; P35462; max response, negative = inhibition, %; in the data active means max response below about -50%; inconclusive means no clear call, values can overlap the other calls; further: on the % scale 0 is the no-effect control and ±100 the full control effect
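Cells plated overnight at 1500 cells/well, then exposed to library compounds with dopamine controls for 90 minutes at 37 degrees C. DiscoveRx reagent added for 30–60 minutes at room temperature; luminescence read, quantitative HTS format.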
Active calls of the source: *; ? = inconclusive; . = no result shown. Shown are actives, neighbours in structure and some others; about 6% of the full set was active somewhere.

SMILES	DRD3 agonist	D1 agonist	D1 antag	D1 potentiator	D3 antag
CC(C)CCNC(=O)CCS(=O)(=O)c1cccc2nonc12	16	6	0	0	-22
CC(C)Oc1ccc(C(=O)Nc2ccc3oc(-c4ccncc4)nc3c2)cc1	5	8	14	-1	.
CC(NC(=O)C(C)N1CCN(Cc2ccccc2)CC1)c1ccccc1 (configuration not stated)	2	1	-8	-10	4
COC(=O)c1ccccc1NC(=O)c1nc(-c2ccc(Cl)cc2)n2c1CCCCC2	-12	0	-10	-4	.
COc1ccc(S(=O)(=O)N(C(=O)c2ccncc2)c2ccc3oc(C)c(C(C)=O)c3c2)cc1	-1	9	-20	-1	.
Cc1ccccc1-c1nnc(CN2CCC(C)CC2)o1	-21	0	0	-2	?
Cc1ccc(OCC(=O)N(Cc2ccco2)Cc2ccco2)cc1C	4	2	6	2	.
COC(=O)c1ccsc1NC(=O)CCS(=O)(=O)c1ccccc1	2	10	-2	-4	10
CCCCn1c(CNC(=O)CCC)nc2ccccc21	-6	-1	-34*	1	-8
Cc1ccc(CCNC(=O)C2CC(c3cccc(F)c3)=NO2)cc1 (configuration not stated)	23	3	-62*	4	27
CCOc1ccc(C(=O)Nc2c(C(=O)c3ccc(OC)cc3)oc3ccccc23)cc1	-1	0	-5	-2	.
CC(=O)c1ccc(N2CCN(C(=O)c3n[nH]c4ccccc34)CC2)cc1	-9	7	-33*	1	-6
O=S1(=O)CCOC[C@H](Cc2ccccc2)N1Cc1ccc(F)cc1	4	.	.	.	-4
COc1ccc(CCN2C(=O)CSC2=Nc2ccc(C(C)C)cc2)cc1OC	43*	5	-43*	-2	46
CCOC(=O)c1c(NC(=O)CSc2nnc(Cc3ccccc3)o2)sc(C(C)=O)c1C	0	1	-36*	-10	51
CCOc1ccc(CN2C(=O)c3ccccc3Sc3ccc(C(=O)NCc4ccc(C)cc4)cc32)cc1	4	4	-2	1	.
CCC(C)c1ccc(NC(=O)Nc2cccnc2)cc1 (configuration not stated)	-4	8	-30*	-2	-5
N#CCC(N)=C(C#N)C#N	-10	80*	9	8	3
C/C(=N\NC(=O)Cc1cccn1C)c1ccc2ccccc2c1	5	2	-36*	-8	7
O=C(NCCCN1CCCC1)C1CCC(=O)N1C1CCCCC1 (configuration not stated)	1	-1	13	2	-12
Cc1ccc(Nc2ccc(N3CCN(C(=O)c4cccc([N+](=O)[O-])c4)CC3)nn2)cc1	4	0	.	-2	.
Nc1ccc(C(=O)OCc2nc3ccccc3s2)cc1	-5	2	0	9	-51*
CC(C)c1cnc2c(c1SCC(=O)N1CCCCC1)c(=O)n(C)c(=O)n2C	-22	-1	-10	-3	.
COc1cc(-c2ccno2)ccc1S(=O)(=O)N1CCN(c2ccccc2)CC1	0	2	-9	-3	.
Cc1cc(C(=O)NCCc2ccccc2)ccc1[N+](=O)[O-]	-12	2	-17	-6	-55*
O=C(O)CC1S/C(=N/N=C/c2ccc(-c3ccc(Cl)cc3[N+](=O)[O-])o2)NC1=O (configuration not stated)	-7	1	5	-7	-77*
O=C(COc1ccc([N+](=O)[O-])cc1)N1CCC(c2nc3ccccc3s2)CC1	3	7	-82*	-1	.
CCOC(=O)N1CCN(CC(=O)Nc2nc3ccccc3s2)CC1	-4	8	-23	19	19
Cc1ccc(NC(=O)NCCN2CCCCC2)cc1	-22	3	3	-3	-17
Cc1cc(C)cc(NC(=O)Cn2cc3c(n2)CCCCC3)c1	.	51*	-1	0	.

From PubChem
